PMC5540273 (PLoS ONE, 2017)

Assays:
Settings in all cases: concentration: 1 μM, replicates: in singlicate; n = 1
[1] = tested on: CSNK2A1
[2] = tested on: CSNK2A2
[3] = tested on: T1, CTK
T1 construct: gene MATK

[4] = tested on: DAPK1
[5] = tested on: DAPK2
[6] = tested on: DAPK3
[7] = tested on: T2, DCAMKL1
T2 construct: gene DCLK1

[8] = tested on: T3, DCAMKL2
T3 construct: gene DCLK2

[9] = tested on: T4, DCAMKL3
T4 construct: gene DCLK3

[10] = tested on: DDR1
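Note: KINOMEscan kinase panel screen.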

Structure (SMILES) | %Inh [1] [%] | %Inh [2] [%] | %Inh [3] [%] | %Inh [4] [%] | %Inh [5] [%] | %Inh [6] [%] | %Inh [7] [%] | %Inh [8] [%] | %Inh [9] [%] | %Inh [10] [%]
Clc1cc(Nc2ncnc3cc[nH]c23)ccc1OCc1ccccn1 | 41 | 31 | 56 | 25 | 0 | 0 | 26 | 21 | 6 | 14
O=c1cc(N2CCOCC2)nc2n(Cc3cccc(Cl)c3)ccn12 [GSK2296823] | 0 | 0 | 22 | 0 | 0 | 7 | 17 | 12 | 0 | 21
FC(F)(F)c1ccc(-c2cc(-c3c[nH]nc3-c3ccccn3)ccn2)cc1 [GW599550] | 0 | 30 | 0 | 9 | 16 | 99.2 | 10 | 16 | 0 | 0
Fc1ccc(-c2ncn(CCCNCc3ccccc3)c2-c2ccncc2)cc1 | 22 | 27 | 25 | 23 | 11 | 16 | 0 | 2 | 15 | 18
Nc1nc(-c2cccnc2)c(-c2ccnc3ccccc23)s1 [GW684083] | 2 | 1 | 0 | 0 | 0 | 0 | 18 | 4 | 14 | 0
Cl.Cl.c1ccc(-c2cc3ccncc3cc2OC2CCNCC2)cc1 [GSK1122999] | 0 | 27 | 0 | 93.5 | 66 | 98.8 | 19 | 0 | 30 | 9
CC(=O)Nc1n[nH]c2ncc(-c3ccccc3)cc12 [SB-548492] | 20 | 25 | 38 | 100 | 1 | 0 | 36 | 15 | 0 | 0
COc1ccc(NC(=O)Nc2ccc(C)c(-c3ccc(C(=O)Nc4ccncc4)cc3)c2)cc1 [GSK1398475] | 0 | 0 | 0 | 5 | 0 | 3 | 10 | 0 | 9 | 88
Cc1ccc(NC(=O)c2cccc(C#N)c2)cc1-c1ccc(C(=O)Nc2ccncc2)cc1 [GSK1398463] | 0 | 9 | 19 | 0 | 0 | 6 | 19 | 15 | 0 | 100
CN1c2ccc(-c3ccc(C(=O)NCCO)cc3)cc2-c2[nH]ncc2S1(=O)=O | 25 | 47 | 0 | 32 | 36 | 31 | 26 | 12 | 2 | 0
Cl.Fc1ccccc1COc1ccc(Nc2ncnc3ccc(-c4nnc(C(F)(F)F)o4)cc23)cc1Cl [GW424170] | 0 | 15 | 0 | 0 | 0 | 5 | 10 | 1 | 7 | 6
CSc1nn2c(=O)cc(N3CCOCC3)nc2n1Cc1cccc(Cl)c1Cl [GSK2347225] | 5 | 33 | 0 | 14 | 5 | 24 | 29 | 0 | 3 | 17
COC(=O)c1c(-c2ccccc2)c2cc(Cl)ccc2c(=O)n1Cc1ccc(S(C)(=O)=O)cc1 | 3 | 35 | 3 | 21 | 0 | 0 | 5 | 1 | 4 | 51
Cn1ccc2ncnc(Nc3ccc(Oc4cccc(Cl)c4)c(Cl)c3)c21 | 0 | 39 | 45 | 18 | 0 | 0 | 43 | 5 | 0 | 0
O=C(NCCCN1CCCC1=O)c1cnc(NCc2cc(Cl)ccc2Cl)nc1NC1CCNCC1 | 0 | 7 | 5 | 14 | 0 | 0 | 17 | 12 | 0 | 0
CS(=O)(=O)CCNCc1ccc(-c2ccc3ncnc(Nc4ccc(OCc5ccccc5)c(Cl)c4)c3c2)o1.Cl [GW574783] | 3 | 5 | 0 | 0 | 0 | 0 | 0 | 0 | 4 | 10
COc1cc2c(Nc3cccc(NC(=O)c4ccccc4)c3)ncnc2cc1OCCCN1CCOCC1 [GSK223810] | 6 | 22 | 0 | 0 | 15 | 28 | 0 | 14 | 16 | 12
Cc1cccc(-c2nc(Nc3ccc4[nH]nnc4c3)c3ccccc3n2)n1 [GW867587] | 80 | 45 | 10 | 0 | 0 | 0 | 0 | 0 | 0 | 0
Fc1cccc(COc2ccc(Nc3ncnc4sc(-c5ccc[nH]5)cc34)cc2Cl)c1 [GW707818] | 0 | 0 | 0 | 28 | 0 | 22 | 28 | 0 | 30 | 4
COc1ccc(NC(=O)c2ccc(-c3cc(-c4nnc(C)o4)ccc3C)cc2)cc1 [GW595885] | 0 | 11 | 0 | 0 | 0 | 13 | 8 | 0 | 2 | 13
